Bioassay records from PubChem BioAssay.
DT40 TDP1 CPT: DT40-hTDP1 cell growth loss with CPT; hit rate 12% among 420,000; Potency, µM (highest dose often 46.2 µM), for inactives: at the highest dose activity change, negative = growth inhibition, actives largely listed as inhibitors; chicken DT40 Tdp1-/-;hTDP1 cells + 20 nM CPT, ATP luminescence, 48 h; note: potency is the fitted concentration of half-maximal effect; nearly all actives have a fitted effect of over 55% in size
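Cell growth measured by CellTiter-Glo luminescence after a minimum 48 h, 37 C compound exposure with 20 nM CPT in Tdp1-knockout DT40 cells stably expressing hTDP1, seeded 400/well; qHTS titration format.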
RORgamma inh: inhibitors of mouse ROR gamma transcriptional activity | P51450 | Drosophila S2 Gal4-RORgamma UAS-luciferase reporter, 20 h | Potency, µM (highest dose often 53.6 µM), without a hit: at the top dose activity change, negative = inhibition, usual class: inhibitors | hit rate 5.4% among 310,000; note: potency is the fitted concentration of half-maximal effect; nearly all actives have a fitted effect of over 60% in size
Target sequence (P51450 whole entry, looked up, the tested form may be a part): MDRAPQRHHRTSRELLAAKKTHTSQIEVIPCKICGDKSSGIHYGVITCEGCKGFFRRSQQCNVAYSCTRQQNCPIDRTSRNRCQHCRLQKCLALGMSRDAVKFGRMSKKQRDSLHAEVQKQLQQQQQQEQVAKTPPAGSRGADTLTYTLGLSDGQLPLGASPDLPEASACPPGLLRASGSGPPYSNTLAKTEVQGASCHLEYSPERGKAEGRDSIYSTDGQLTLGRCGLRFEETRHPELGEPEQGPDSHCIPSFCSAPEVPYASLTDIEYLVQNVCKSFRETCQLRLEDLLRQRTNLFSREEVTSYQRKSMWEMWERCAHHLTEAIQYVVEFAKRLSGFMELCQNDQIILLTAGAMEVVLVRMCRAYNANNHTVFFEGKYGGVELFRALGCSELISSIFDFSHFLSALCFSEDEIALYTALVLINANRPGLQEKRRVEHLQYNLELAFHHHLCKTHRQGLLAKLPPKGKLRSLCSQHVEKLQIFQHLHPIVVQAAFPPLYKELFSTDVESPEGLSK
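Read-out: Photinus luciferase luminescence; inhibitors lower reporter signal. Insect Schneider cells with Gal4-ROR gamma fusion under metallothionein promoter, UAS reporter; 700 uM final copper sulfate induction, 20 hr, ambient temperature.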
IL1B secr inh: inhibitors of inflammasome signaling (IL-1 beta secretion). THP-1 LPS/ATP IL-1B secretion, AlphaLISA, 16 h; hits give low values. hit rate 4.7% among 360,000. activity change, % at 57.5 µM; in the data active = activity change below about -50%; inconclusive = mostly about -30% to -49%
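THP-1 cells pretreated 1 hr with compounds (up to 57.5 uM final), then stimulated with LPS (250 ng/mL final) plus ATP (1.25 mM final); secreted IL-1B measured by AlphaLISA after 16 hr, decreased signal indicating inhibition.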
TDP1 cell noCPT: qHTS for Inhibitors of human tyrosyl-DNA phosphodiesterase 1 (TDP1): qHTS in cells in absence of CPT; hit rate 15% among 420,000; Potency, µM (highest dose often 46.2 µM), for the others: at the highest dose activity change, negative = growth inhibition, most hits filed as inhibitors; AID 686978, 2013; DT40 Tdp1-/- hTDP1 cells, no CPT, ATP luminescence, 48 h; note: potency is the fitted concentration of half-maximal effect; nearly all actives have a fitted effect of over 55% in size
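Camptothecin absent (DMSO only). Human TDP1-complemented DT40 knockout cells, 400 cells/well, 37 °C for minimum 48 hr; ATP measured via CellTiter-Glo, 30 min dark incubation, luminescence.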
VP16 counter: counter-screen for ROR gamma inhibitors: Gal4-VP16 reporter. hit rate 3.5% among 310,000. Potency, µM (titrated, usually from 53.6 µM), inactives show at the top dose activity, negative = inhibition, actives largely listed as inhibitors. Drosophila S2 Gal4-VP16 UAS-luciferase, luminescence, 20 h. AID 2546;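 note: Gal4-VP16 expression switched on by copper sulfate through the metallothionein promoter; potency is the fitted concentration of half-maximal effect; nearly all actives have a fitted effect of over 50% in size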
ELG1 DNA repair: blocks ELG1-dependent DNA repair in HEK293T cells; HEK293T ELG1-luciferase reporter, luminescence, 16 h; DNA damage induced by 5-fluorouridine; Potency, µM (highest dose often 46.1 µM), for inactives: at the top dose activity change, negative = inhibition, hits mostly inhibitors; hit rate 2.3% among 330,000; AID 504467; note: potency is the fitted concentration of half-maximal effect; nearly all actives have a fitted effect of over 55% in size
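5-Fluorouridine DNA damage + compound/DMSO, 2,000 cells/well, 16 h, 37 °C/5% CO2. ONE-Glo, 30 min RT, luminescence. Readout = decrease in reporter signal.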
* hit, by the source's call; ? = inconclusive; . = no result shown. Sampled rows, rich in hits. Any-hit rate of the full collection: about 21%. Unless noted, calls come from the whole dose curve; as a rule, active = well fitted curve in the direction sought with a large enough effect; inconclusive = small, poorly fitted or top-dose-only effect, or another doubt; inactive = no such curve, though single readings can be large; an effect the other way counts as inactive or inconclusive. % is set by controls: 0 for no effect and ±100 for the full control effect.

SMILES | DT40 TDP1 CPT | RORgamma inh | IL1B secr inh | TDP1 cell noCPT | VP16 counter | ELG1 DNA repair
Cc1cc(=O)oc2ccc(OCC(=O)N(Cc3ccc(F)cc3)Cc3ccco3)cc12 | 23.1µM* | ? | -61.7* | ? | ? | ?
CCN(CC)CCOC(=O)c1ccc(NC(=O)c2cn(-c3ccccc3)nc2-c2cccs2)cc1 | ? | ? | -53.3* | 20.6µM* | ? | ?
COc1ccc(CNC(=O)C2CCN(S(=O)(=O)N3CCC(C)CC3)CC2)c(OC)c1 | ? | . | -4.5 | ? | . | .
Cc1ccc(OCC(=O)N/N=C\c2cccs2)c([N+](=O)[O-])c1 | -1.5% | ? | -6.3 | -3.0% | ? | ?
COc1ccc(-c2nnc3n2N=C(c2ccc(OC)c(OC)c2)CS3)cc1 | . | -33.9% | . | . | 3.8% | .
CC(/C=N/NC(=O)c1ccncc1)=C\c1ccccc1 | 1.1% | -14.3% | -5.1 | -5.8% | -0.2% | ?
COc1cc(/C=N/NC(=O)c2ccncc2)ccc1Oc1ccc([N+](=O)[O-])cn1 | 17.9% | 0.6% | 23.5 | -22.0% | -0.7% | ?
O=C(c1cc(C(F)(F)F)cc(C(F)(F)F)c1)N1CCC[C@@]2(CCN(c3ccncc3)C2)C1 | -29.5% | -5.0% | . | ? | 7.0% | .
CCOC(=O)c1ccc(NC(=O)CSc2nc3ncccc3[nH]2)cc1 | ? | 40.6% | -12.6 | 20.6µM* | 5.3% | 29.2%
O=C(NC1CCCCC1)c1cccc2c1C(=O)c1ccc(-c3ccc(OC(F)(F)F)cc3)cc1S2(=O)=O | 9.2µM* | . | 11.3 | 9.2µM* | . | 0.0%
COc1ccc(/C=N/NC(=O)CN(C)C(=O)OCc2ccccc2)cc1OC | -0.3% | -6.9% | 3.9 | -0.6% | -2.2% | -2.6%
CC(C)[C@H](N)C(=O)N[C@H]1CCC2C3CC=C4C[C@@H](O)CC[C@]4(C)C3CC[C@@]21C (stereo partly drawn) | ? | . | -105.6* | ? | . | .
COc1ccc(NC(=O)CN(C)C(=O)/C=C/c2cn(-c3ccccc3)nc2-c2cccs2)cc1 | ? | . | 2.8 | 18.4µM* | . | ?
O=C(NCC(c1ccco1)N1CCc2ccccc21)c1ccccc1F (stereo not drawn) | -29.6% | . | -15.8 | ? | . | -5.7%
CCCCc1c(-c2ccccc2OC)ncn1CCc1ccc(Cl)cc1 | ? | . | ? | 20.6µM* | . | .
O=C1CCSc2ccc(Cl)cc2N1Cc1cccc(Cl)c1 | ? | 2.0% | 13.0 | 20.6µM* | ? | -12.0%
CCCOc1ccc(C(=O)NNC(=S)NC(=O)c2ccco2)cc1 | 3.26µM* | -33.7% | -3.7 | 2.91µM* | -19.8% | ?
Cc1ncc(C(O)c2ccc(N(C)C)cc2)n1Cc1ccccc1 (stereo not drawn) | ? | . | -2.3 | 23.1µM* | . | .
CCOc1ccccc1NC(=O)C1CCCN(S(=O)(=O)c2ccc(OC)c(C)c2)C1 (stereo not drawn) | ? | 18.4% | -1.9 | 16.4µM* | 0.4% | ?
Cc1cc(C)c2c(NC(=S)Nc3ccccc3)n[nH]c2n1 | ? | 1.12µM* | 7.9 | ? | 3.16µM* | 7.4%
OCCNCCCOc1ccc(Cl)cc1Br | ? | 6.8% | -10.9 | 29.1µM* | -10.0% | ?
O=C1c2ccccc2C(c2nnnn2Cc2ccccc2)N1CCCN1CCOCC1 (stereo not drawn) | 3.9% | . | 0.0 | -12.6% | . | .
COC(=O)c1cccc(-n2c(CCC(=O)O)ccc2-c2ccc(OC)cc2)c1 | 14.6µM* | . | . | 14.6µM* | . | .
COc1cc(OC)c2nc(C)c3c(c2c1)N(c1ccc(O)cc1)CC3 | ? | 4.0% | . | 16.4µM* | -13.6% | -26.1%
CCN(CC)S(=O)(=O)c1cccc(C(=O)N2CCCCC2)c1 | -23.3% | -9.1% | 2.8 | ? | 12.0% | 1.6%
SMILES | DT40 TDP1 CPT | RORgamma inh | IL1B secr inh | TDP1 cell noCPT | VP16 counter | ELG1 DNA repair
CC(C)NS(=O)(=O)c1ccc(OCC(=O)N2CCN(c3cccc(Cl)c3)CC2)cc1 | 14.6µM* | . | . | 23.1µM* | . | .
CC(=O)NC12CC3CC(C1)CC(C(=O)Nc1nc4ccc(S(C)(=O)=O)cc4s1)(C3)C2 | -6.1% | 44.6% | -0.3 | -17.2% | -3.9% | 2.8%
COc1ccc(C(CNC(=O)c2ccc(-c3cccc(C(F)(F)F)c3)o2)N2CCOCC2)cc1 (stereo not drawn) | ? | . | -27.7 | 20.6µM* | . | ?
O=C(COc1ccccc1Cl)Nc1cnn(Cc2ccccc2)c1 | -10.1% | 37.8% | -12.7 | ? | -17.2% | -10.4%
CC(C)C[C@@H](CC(=O)N[C@@H](CCC(=O)O)CC(=O)O)NC(=O)[C@@H]1CCCC[C@H]1NC(=O)C[C@H](CCCN)NC(=O)C[C@H](CO)NC(=O)[C@@H]1CCCC[C@H]1N | . | -25.4% | . | . | 9.0% | .
Cc1cccc(NC(=S)NC(=O)c2cc(-c3ccccc3)nc3ccccc23)c1 | 20µM* | 2µM* | 15.3 | ? | 5.62µM* | -8.3%
Cc1ccc(CNC(=O)CSc2n[nH]c(-c3ccc(F)cc3)n2)cc1 | ? | . | . | 16.4µM* | . | .
CCC1=NN(C(=O)COc2ccccc2)C(O)(c2ccncc2)C1 (stereo not drawn) | ? | 18.7% | -17.2 | 16.4µM* | -18.7% | -21.5%
CC(C)C[C@@H](CC(=O)N[C@@H](CCC(=O)O)CC(=O)O)NC(=O)[C@@H]1CNCC[C@H]1NC(=O)C[C@@H](NC(=O)C[C@H](CO)NC(=O)[C@@H]1CCCC[C@H]1N)C(C)C | . | -11.8% | . | . | 3.3% | .
O=C(N[C@@H](Cc1ccccc1)C(=O)N1CCN(S(=O)(=O)c2ccc(F)cc2)CC1)c1ccco1 | 14.6µM* | . | 6.4 | 20.6µM* | . | -5.7%
CCCCNC(=O)C1C(c2ccc(OC)cc2)=Nc2ccccc2N1C(=O)Cc1cc(OC)cc(OC)c1 (stereo not drawn) | ? | . | -10.0 | ? | . | .
Cn1c(=O)c2c(ncn2CC(=O)Nc2cc(S(=O)(=O)N3CCCCC3)ccc2Cl)n(C)c1=O | ? | . | 9.7 | ? | . | ?
O=C(N/N=C/c1ccc(Br)s1)c1ccc([N+](=O)[O-])cc1 | ? | 0.447µM* | -3.8 | 2.59µM* | 0.631µM* | 5.8µM*
